High-throughput results (PubChem)
Rows were chosen to be rich in hits. Some 4.1% of all compounds tested hit in one or more screens of this group.
DAX1 inh-1 – NR0B1 (DAX1) inhibition; actives 0.99% (n = 340,000); P51843; inhibition, % at 6.75 µM; HEK293 Gal4-DAX1 luciferase reporter, luminescence;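 active = inhibition above the mean over all tested compounds plus 3 SD, cut at about 4.2% in these data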;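 also: inhibition shows as a rise in luminescence from relieved DAX1 repression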
Target sequence (P51843 207-470 limits assumed): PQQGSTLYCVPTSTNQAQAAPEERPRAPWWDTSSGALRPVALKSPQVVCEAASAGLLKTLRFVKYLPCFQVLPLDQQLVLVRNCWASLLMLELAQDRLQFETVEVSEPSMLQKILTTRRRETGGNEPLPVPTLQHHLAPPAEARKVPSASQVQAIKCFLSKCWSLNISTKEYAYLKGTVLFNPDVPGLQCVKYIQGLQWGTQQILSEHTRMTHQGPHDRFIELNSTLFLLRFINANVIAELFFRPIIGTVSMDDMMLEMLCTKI
DAX1 inh-2 – inhibitors of DAX1 repression of SF-1 activated StAR promoter; HEK293T StAR-luciferase reporter, SF-1/DAX-1 repression relief; inhibition, % at 6.8 µM; actives 1.1% (n = 370,000); AID 652010;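 active = inhibition above the mean over all tested compounds plus 3 SD, cut at about 3.6% in these data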;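 also: higher inhibition means more luminescence from relief of DAX-1 repression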
ssDAF-12 act – activates DAF-12 receptor from parasite S. stercoralis. activation, % at 6.8 µM. HEK293 ssDAF-12/GRIP1 lit1-tk-luc reporter, luminescence; % of 3 µM dafachronic acid response. actives 1% (n = 370,000);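 active = activation above the mean over all tested compounds plus 3 SD, cut at about 0.9% in these data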
hgDAF-12 ag – activates the H. glycines DAF-12 receptor ligand-binding domain | HEK293 GAL4-hgDAF12 UAS-luciferase reporter, agonist luminescence; normalized to butyrate control | activation, % at 6.8 µM | actives 1.8% (n = 370,000) | AID 687014;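 active = activation above a cutoff set at the mean of all screened compounds plus 3 SD, cut at about 10% in these data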
hcDAF12 agonist – activates DAF-12 receptor from parasite H. contortus; activation, % at 6.8 µM; HEK293 hcDAF-12 lit1-tk-luc reporter, luminescence; 0% DMSO, 100% Δ7-dafachronic acid; actives 1.4% (n = 370,000); AID 652067;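 active = activation above the mean of all tested compounds plus 3 SD, cut at about 5.5% in these data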
LXRb hcDAF ctr – LXR-beta agonism as hcDAF-12 counter-screen; shares compounds with hcDAF12 agonist; HEK293 Gal4-LXR tk-luc reporter, luminescence, 24 h; normalized: DMSO 0%, positive control 100%; activation, % at 6.8 µM; 3,400 tested, under 10 active; AID 743027;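 active = mean percent activation of the reporter above a cutoff set as the average over tested compounds plus their standard deviation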
hcDAF12 ag – hcDAF-12 agonism, confirmation assay. shares compounds with hcDAF12 agonist. HEK293 hcDAF-12 lit1-tk-luc reporter, luminescence; % of Δ7-dafachronic acid response. actives 61% (n = 3,400). AID 743032. activation, % at 6.8 µM;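 active = mean activation across triplicate tests above the threshold derived from the earlier primary screen, cut at about 5.5% in these data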
hgDAF12 conf – hgDAF-12 agonism, confirmation assay; activation, % at 6.8 µM; HEK293 GAL4-hgDAF12 luciferase reporter, agonist mode; percent of butyrate response; shares compounds with hgDAF-12 ag; actives 80% (n = 3,300);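 active = mean activation over triplicate wells above the hit cutoff derived from the earlier primary screen, cut at about 11% in these data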
LXR ag 2 – activates human LXR-beta, counter-screen for DAF-12 agonists; shares compounds with hgDAF-12 ag; HEK293 Gal4-LXR luciferase reporter, 24 h; activation, % at 6.8 µM; 3,300 tested, under 10 active; AID 743051;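 active = mean activation of the triplicate above a set limit carried over from the primary screen, none filed active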
Numbers stand for hits; . = inactive; / = no result given; ! = not active in a repeat.

SMILES	DAX1 inh-1	DAX1 inh-2	ssDAF-12 act	hgDAF-12 ag	hcDAF12 agonist	LXRb hcDAF ctr	hcDAF12 ag	hgDAF12 conf	LXR ag 2
O=C(Nc1nc2ccccc2[nH]1)c1ccccc1	.	.	1.4	14	13	.	14	14	.
Cc1ccc(C)c(NC(=O)c2cc3ccccn3n2)c1	.	3.6	.	21	7.8	.	.	18	.
O=C(Nc1cc2c(cc1Br)OCCCO2)c1cccnc1	.	.	.	.	.	/	/	/	/
COC(=O)[C@H](CC(C)C)N(Cc1cn(Cc2ccccc2)nn1)S(=O)(=O)c1ccc(F)cc1Br	/	.	.	.	.	/	/	/	/
N/C(=N\OC(=O)c1cc(Cl)ccc1Cl)c1ccccn1	.	.	2.2	18	17	.	16	21	.
Nc1ccc2cc3[nH]c4cc(N)ccc4c3nc2c1	.	.	3.0	35	19	3.5	15	20	.
COC(=O)[C@]12C[C@H](CC(=O)N3CCN(C(=O)C4CC4)CC3)C(=O)N(CCc3ccc(OC)c(OC)c3)C1=C[C@H](C1CCCC1)O[C@@H]2C	/	.	.	.	.	/	/	/	/
C[C@@H]1CN([C@@H](C)CO)C(=O)c2cc(Br)cnc2O[C@H]1CN(C)C(=O)c1cccc(F)c1	.	.	.	.	.	/	/	/	/
Cc1ccc(Nc2ncnc3c2oc2ccccc23)cc1	4.3	.	1.3	15	11	.	8.1	18	.
O=C(CSc1ncnc2ccccc12)c1cccs1	.	.	2.4	19	16	.	8.8	17	.
CNc1nc(-c2c[nH]c3ccccc23)cs1	.	.	.	.	.	/	/	/	/
Cc1cc2nc(-c3cccnc3SCC(=O)NCc3ccco3)[nH]c2cc1C	.	.	1.3	14	11	.	9.1	25	.
O=C(N/N=C/c1c[nH]c2ccccc12)c1ccn(Cc2ccc(Cl)cc2Cl)n1	.	.	.	.	.	/	/	/	/
N#C/C(=C\c1ccc(N2CCOCC2)o1)C(=O)Nc1ccc(O)cc1	/	.	.	.	.	/	/	/	/
Nc1nc(-c2cccnc2)nc2sc3c(c12)CCCC3	.	4.5	1.5	20	8.7	.	.	15	.
Clc1cccc(Cc2c(-c3cccc(Cl)c3)nc3ccc(Br)cn23)c1	/	.	.	.	.	/	/	/	/
CC(=O)N1CCC(C(=O)N2c3ccccc3N=C(c3ccc4c(c3)OCO4)C2C(=O)Nc2c(C)cccc2C)CC1 (configuration not stated)	/	.	.	.	.	/	/	/	/
O=C(CN(CCc1ccccc1)S(=O)(=O)c1ccccc1)N1CCOCC1	/	.	.	.	.	/	/	/	/
COC(CNC(=O)[C@H](Cc1c[nH]c2ccccc12)NC1(C(=O)NC2CCCCC2)CCCCC1)OC	/	/	.	.	.	/	/	/	/
O=C(NC(=S)Nc1ccccc1)c1ccc(Br)o1	.	.	.	17	7.9	.	7.6	13	.
c1ccc([C@H]2CN3C(=N2)Sc2ccccc23)cc1	.	.	2.5	16	13	.	15	24	.
COC(=O)[C@H](C(C)C)N1Cc2nnn(CC3CCCCC3)c2-c2ccccc2S1(=O)=O	/	.	.	.	.	/	/	/	/
CCOC(=O)C1CCN(C(=O)c2cc3ccc(OC)cc3[nH]2)CC1	.	.	.	.	.	/	/	/	/
Cc1nc2c(Cl)cccc2c2c1CC(CBr)O2 (configuration not stated)	.	.	.	.	.	/	/	/	/
O=C(Nc1nc2ccc(F)cc2s1)c1cccs1	.	.	2.7	18	19	.	8.1	19	.
SMILES	DAX1 inh-1	DAX1 inh-2	ssDAF-12 act	hgDAF-12 ag	hcDAF12 agonist	LXRb hcDAF ctr	hcDAF12 ag	hgDAF12 conf	LXR ag 2
CCN(C(=O)CSc1ncccc1C(=O)Oc1cccc([N+](=O)[O-])c1)c1cccc(C)c1	.	.	.	.	.	/	/	/	/
Cc1ccc(Nc2nc3ccccc3s2)c(C)c1	.	.	1.2	21	9.1	.	9.6	22	.
Cc1ccc(C)c(NC(=S)c2ccc3ccccc3n2)c1	.	.	2.0	17	22	.	15	17	.
Nc1nnc(-c2ccccc2[N+](=O)[O-])o1	.	.	.	.	.	/	/	/	/
CCOC(=O)c1c(C)oc2c1cc(O)c1ccccc12	.	.	3.1	17	13	.	13	20	.
CC(C)CC(=O)Nc1nnc(-c2ccco2)s1	.	.	.	.	.	/	/	/	/
C=CCn1c(COc2ccc(C)cc2)nnc1SCC(=O)Nc1ccc(Oc2ccccc2)cc1	/	.	.	.	.	/	/	/	/
CC1=CN2C(=N)/C(=C/c3ccc(C)o3)C(=O)N=C2S1	.	4.0	.	20	15	.	.	12	.
O=c1[nH]c(N/N=C\c2ccc(F)cc2)nc2ccccc12	.	.	1.6	15	8.4	.	.	18	.
CNC(=O)Nc1ccc2nc(C)sc2c1	.	.	.	.	.	/	/	/	/
Oc1ccccc1-c1cc(-c2cccc(F)c2)n[nH]1	.	4.4	2.4	24	21	.	16	27	.
CC1=NN(c2ccccc2)C(=O)C1N=Nc1cccc(O)c1 (configuration not stated)	.	.	1.6	14	18	.	13	19	.
CCc1ccc(-c2cc(C(=O)O)c3ccccc3n2)s1	.	.	1.1	17	11	.	9.1	14	.
CCc1ccc(NC(=O)[C@H](Cc2ccccc2)NC(=O)C2CCN(C(=O)[C@@H](N)CC(C)C)CC2)cc1	.	.	.	.	.	/	/	/	/
COc1ccc(-n2c(SCC(=O)Nc3cc(C)c(NC(=O)c4ccccc4)cc3OC)nnc2-c2ccccc2F)cc1	/	.	.	.	.	/	/	/	/
Oc1c(-c2cc(-c3ccco3)[nH]n2)ccc2ccccc12	.	3.6	2.6	20	13	.	15	25	.
Cc1ccc(C(=O)Nc2ccccc2Cl)cc1	7.1	.	1.2	13	12	.	7.3	16	.
CC1=CC(C)=Nc2ccc(C)cc2N1	.	4.1	.	16	5.6	.	.	12!	.
Cc1cccc(N2C(=O)C(Oc3ccc(Cl)cc3Cl)C2C=O)c1C (configuration not stated)	.	.	.	.	.	/	/	/	/
